# IL-1B inflam inh = qHTS for Inhibitors of Inflammasome Signaling: IL-1-beta AlphaLISA Primary Screen | activity change, % at 57.5 µM | hit rate 4.7% among 360,000 | AID 743279, 2014 | THP-1 LPS/ATP IL-1B secretion, AlphaLISA, 16 h; stronger effect = lower value; in the data active means activity change below about -50%; inconclusive means mostly about -30% to -49%; further: on the % scale 0 is the no-effect control and ±100 the full control effect
#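 THP-1 cells pretreated 1 hr with compounds (up to 57.5 uM final), then stimulated with LPS (250 ng/mL final) plus ATP (1.25 mM final); secreted IL-1B measured by AlphaLISA after 16 hr, decreased signal indicating inhibition.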
# BCR signal inh = qHTS Assay to Find Inhibitors of Chronic Active B-Cell Receptor Signaling. ABC-DLBCL IkBa-CBG/CBR reporter, luminescence ratio, 4 h. hit rate 0.05% among 340,000. Potency, µM (doses to about 46.1 µM), for the others: at the top dose activity change, negative = inhibition, usual class: inhibitors. AID 493014, 2011; active means well fitted inhibition curve with a large enough effect in the signal ratio, with a control signal flat, not every such curve was filed as active; inconclusive means small, poorly fitted or top-dose-only effect, or effect the other way, or a change in a side signal; the % refers to the signal ratio;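 further: potency means the concentration at half of the fitted maximal effect; plate controls were basal doxycycline-induced cells for no effect and cells given 10 µM MG132 for full effect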
#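 TMD8 human ABC-DLBCL cells with doxycycline-inducible IκBα–green luciferase fusion and unfused red luciferase, in 0.5% FBS medium; compounds up to 46 uM, 4 h at 37C. Green/red luminescence ratio, filter-overlap corrected, fitted to concentration-response curves.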
# DT40 TDP1 no CPT = qHTS for Inhibitors of human tyrosyl-DNA phosphodiesterase 1 (TDP1): qHTS in cells in absence of CPT; DT40 Tdp1-/- hTDP1 cells, no CPT, ATP luminescence, 48 h; Potency, µM (series often up to 46.2 µM), for inactives: top-dose activity change, negative = growth inhibition, usual class: inhibitors; hit rate 15% among 420,000; AID 686978, 2013; further: potency means the concentration at half of the fitted maximal effect; on the % scale 0 is the no-effect control and ±100 the full control effect; nearly all actives have a fitted effect of over 55% in size
#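 DT40 Tdp1-/-;hTDP1 cells, no CPT (DMSO vehicle only), 400 cells/well; compounds pin-transferred; ≥48 hr, 37 °C; CellTiter-Glo 30 min RT dark, luminescence read.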
# SW480 rereplic = A quantitative high throughput screen for small molecules that induce DNA re-replication in SW480 colon adenocarcinoma cells. hit rate 1.8% among 340,000. Potency, µM (doses to about 46.1 µM), inactives show at the top dose re-replication activation, most hits filed as activators. SW480 DNA re-replication, Hoechst DNA content imaging, 48 h. AID 624297, 2012; further: potency means the concentration at half of the fitted maximal effect; % of control where 0% means no effect; nearly all actives have a fitted effect of over 55% in size
#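 First, 250 cells per well were seeded. Next, compound or vehicle (23 nL) was pinned in, plates sat 48 hr at 37 C. Finally Hoechst was added for 40 min before fluorescence scanning.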
# MCF10A rereplic = A quantitative high throughput screen for small molecules that induce DNA re-replication in MCF 10a normal breast cells | MCF 10A DNA re-replication, Hoechst nuclear intensity, 48 h | Potency, µM (doses to about 46.1 µM), for inactives: at the top dose activity, positive = re-replication, most hits filed as activators | hit rate 2.9% among 350,000 | AID 624296, 2012; further: potency means the concentration at half of the fitted maximal effect; % of control where 0% means no effect; nearly all actives have a fitted effect of over 50% in size
# DT40 TDP1 CPT = qHTS for Inhibitors of human tyrosyl-DNA phosphodiesterase 1 (TDP1): qHTS in cells in presence of CPT; chicken DT40 Tdp1-/-;hTDP1 cells + 20 nM CPT, ATP luminescence, 48 h; Potency, µM (top dose mostly 46.2 µM), without a hit: at the highest dose activity change, negative = growth inhibition, most hits filed as inhibitors; hit rate 12% among 420,000; AID 686979, 2013; further: potency means the concentration at half of the fitted maximal effect; on the % scale 0 is the no-effect control and ±100 the full control effect; nearly all actives have a fitted effect of over 55% in size
#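 Chicken DT40 Tdp1-/- cells stably complemented with human TDP1 were seeded at 400 cells/well in medium containing 20 nM camptothecin, exposed to pin-transferred compounds, and grown at 37 °C for at least 48 hr. Viability was read as ATP luminescence.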
# Starred values were filed as active, the others as inactive; ? = inconclusive; . = no result shown; [ ] = remark or other dose. Shown are actives, neighbours in structure and some others; about 19% of the full set was active somewhere. Unless noted, the call rests on the fitted dose curve; in most records, active means well fitted curve in the direction sought with a large enough effect; inconclusive means small, poorly fitted or top-dose-only effect, or another doubt; inactive means no such curve, though single readings can be large; an effect the other way counts as inactive or inconclusive.
SMILES,IL-1B inflam inh,BCR signal inh,DT40 TDP1 no CPT,SW480 rereplic,MCF10A rereplic,DT40 TDP1 CPT
COc1ccccc1CNC(=O)CCn1c(=O)c2ccccc2n(CC(=O)Nc2ccc(C)cc2C)c1=O,.,.,-6.9%,.,.,0.7%
COC(=O)[C@]12CCCCC=C1N(CCC1=CCCCC1)C(=O)[C@H](CC(=O)N1CCOCC1)C2,3.3,.,?,.,.,?
COc1ccc(/C=N/n2cc(-c3ccccc3)nc2N)cc1,9.4,?,5.17µM*,?,23.1µM*,3.26µM*
CCN1CCN(C(=O)c2cnn(-c3cccc(C)c3)c2C2CCN(C(=O)OC(C)(C)C)CC2)CC1,.,.,?,.,.,20.6µM*
C#CCOCCOCCOCCNc1nc(N2CCN(C(=O)[C@H](CCC(=O)O)n3cc([C@@H](N)[C@H](C)CC)nn3)CC2)nc(N2CCN(C(=O)[C@H](CCCCN)n3cc([C@@H](N)CC(N)=O)nn3)CC2)n1,21.0,-5.8%,5.1%,-10.7%,2.1%,-0.7%
Cc1ccc(-n2ncc(C(=O)N3CCN(Cc4ccccc4)CC3)c2C2CCN(C(=O)OC(C)(C)C)CC2)c(C)c1,.,.,13µM*,.,.,4.61µM*
CCN(CC)C(=O)c1[nH]cnc1C(=O)Nc1ccc(Cl)cc1,-9.1,?,-0.6%,-5.2%,11.4%,-1.9%
Cc1c(C(=O)NCc2ccccc2)sc(=O)n1Cc1ccccc1F,-27.5,.,?,.,.,?
CCC(C(=O)Nc1ccc([N+](=O)[O-])cn1)c1ccccc1 (configuration not stated),-3.0,13.3%,?,3.1%,-0.3%,-17.5%
COc1ccc(-c2cn3c(n2)sc2cc(C(=O)Nc4cc(OC)cc(OC)c4)ccc23)cc1,.,.,-21.7%,.,.,1.2%
CN1CCN(c2nnc(-c3ccc(Cl)cc3)c3ccccc23)CC1,-16.0,-3.3%,?,0.5%,19.0%,?
O=C(NCC1CCCN1S(=O)(=O)c1cccs1)c1c(F)cccc1F (configuration not stated),0.5,-1.6%,?,-0.4%,1.0%,-7.3%
O=Cc1ccc(OCC(=O)Nc2ccccc2C(F)(F)F)cc1,13.0,-6.5%,-24.3%,-6.4%,3.7%,8.0%
Cc1ccc2c(c1)[C@H]1[C@H](CO2)[C@H](c2ccccc2)[C@]2(C)C(=O)NCC(=O)N12,5.6,8.7%,-1.7%,4.5%,14.6%,-8.4%
COc1cc(C2c3cc4c(cc3CC3COC(=O)N32)OCO4)cc(OC)c1OC (configuration not stated),1.9,.,0.92µM*,1.16µM*,1.3µM*,0.82µM*
O=C(COc1cccc2c1CCNC2=O)Nc1cccc(C(F)(F)F)c1,-4.7,?,16.4µM*,-3.5%,-0.4%,8.2µM*
CCOC(=O)c1c(-c2ccccc2)nnn1-c1nc(OCC)nc(N2CCCCC2)n1,-20.9,?,?,11.9%,14.6µM*,18.4µM*
C=CCNC(=S)NNc1nc(Nc2ccccc2)nc(N2CCCCC2)n1,-63.1*,-7.1%,8.2µM*,4.1%,14.7%,14.6µM*
Cc1ccc(S(=O)(=O)NC(C)CCc2ccccc2)cc1C(N)=O (configuration not stated),38.3,-1.8%,18.4µM*,-2.0%,-6.1%,?
CCN(c1ccccc1)S(=O)(=O)c1ccc(Cl)c(NC(=O)COC(=O)c2ccc(Cl)c(N)c2)c1,10.1,0.5%,?,15.1%,10.6%,7.9%
O=C(Cn1cc(C(=O)C(F)(F)F)c2ccccc21)N1CCCCCC1,.,.,-6.1%,.,.,-17.7%
CC(=O)N1CCc2cc(C(=O)CN3CCN(c4cccc(Cl)c4)CC3)ccc21,14.7,?,20.6µM*,-4.7%,-4.3%,14.6µM*
COc1ccc(NC(=O)C2C3C=CC4(O3)C2C(=O)N(CCN2CCCCC2C)C4C(=O)NC2CCCCC2)cc1 (configuration not stated),-18.5,0.4%,18.8%,-1.2%,-8.2%,0.2%
COC(=O)c1ccc(C2C(C(=O)c3cc4ccccc4o3)=C(O)C(=O)N2c2cc(C)on2)cc1 (configuration not stated),16.2,?,-17.7%,?,23.1µM*,-11.2%
CC(=O)c1cccc(NC(=O)c2sc3nc4n(c(=O)c3c2C)CCCCC4)c1,-27.4,1.7%,23.1µM*,-8.3%,21.9%,?
SMILES,IL-1B inflam inh,BCR signal inh,DT40 TDP1 no CPT,SW480 rereplic,MCF10A rereplic,DT40 TDP1 CPT
Cc1cccc(CCN(C(=O)c2csnn2)C(C(=O)NC2CCCC2)c2ccco2)c1 (configuration not stated),-85.4*,-9.1%,16.4µM*,14.2%,-3.0%,14.6µM*
OCC1OC(n2cnc3c(SCc4ccccc4)nc(F)nc32)C(O)C1O (configuration not stated),9.5,.,-12.8%,-21.3%,0.1%,-26.2%
CC(C(=O)Nc1ccc(C(N)=O)cc1)N1C(=O)c2ccccc2S1(=O)=O (configuration not stated),-17.1,-10.3%,15.8%,-316.2%,0.3%,9.6%
COc1cc(/C=C2/NC(=O)NC2=O)cc(Br)c1OCc1ccccc1,18.5,?,?,?,?,-15.4%
O=C(COc1cccc2c1CCNC2=O)Nc1cccc(F)c1,13.4,?,?,-1.2%,-3.3%,?
O=C(N/N=C/c1sc(N2CCOCC2)nc1-c1ccccc1)c1ccccc1F,29.2,-22.0%,?,0.1%,?,?
CCc1ccc(N2CC(C(=O)Nc3nc4ccc(S(C)(=O)=O)cc4s3)CC2=O)cc1 (configuration not stated),34.8,3.3%,-15.2%,-6.1%,4.5%,0.3%
CCOc1ccccc1N1CCN(Cc2cccc(OC)c2O)CC1,17.7,?,?,-15.6%,21.6%,?
Cc1ccc(Cn2c(C(=O)O)c(CNCc3cccs3)c3ccc(C)cc32)cc1,.,.,?,.,.,14.6µM*

# Bioassay records from PubChem BioAssay.
